Screening results (PubChem)
PI5P4K alpha inh – blocks human PI5P4K alpha kinase activity; P48426; AID 652105; max response, %; 1.2% of 330,000 active; PI5P4Kalpha enzyme, ADP-Glo luminescence, 60 min; active compounds read low; active = max response of -50% or lower; inconclusive = between -30% and -50%; inactive = -30% or higher; also: value at the top dose of about 77 µM; % is scaled to controls: 0 for no effect and ±100 for the full control effect
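qHTS, 1536-well: enzyme/substrate mix, compound by pin tool, 5 microM ATP final; RT 60 min; ADP-Glo reagents 1 (45 min) then 2 (30 min); luminescence.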
Pol kappa inh-1 – inhibitors of human DNA polymerase kappa | purified Pol kappa, fluorescent DNA synthesis assay, 10 min | Q9UBT6 | Potency, µM (series often up to 107 µM), for the others: at the highest dose activity, negative = inhibition, actives largely listed as inhibitors | 0.53% of 400,000 active; also: potency is read from the fitted curve at half-maximal effect; % is scaled to controls: 0 for no effect and ±100 for the full control effect
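Readout: fluorescence, taken kinetically at 0 and 10 min. Conditions: 10 nM Pol kappa, 15 min RT compound preincubation, 50 nM substrate final. Controls: enzyme-free buffer wells.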
POLB inh – DNA polymerase beta (human) inhibition. Pol beta primer extension/strand displacement, fluorescence kinetic. Potency, µM (doses to about 114 µM), for the others: top-dose activity change, negative = inhibition, actives largely listed as inhibitors. 1.3% of 340,000 active. AID 485314; also: potency is read from the fitted curve at half-maximal effect; % is scaled to controls: 0 for no effect and ±100 for the full control effect
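Pol beta (10 nM) and compounds were preincubated 15 min at room temperature, then 50 nM substrate (final) started primer extension/strand displacement. Reads were taken at 0 and 10 min; concentration-response data were fitted to a four-parameter Hill equation.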
Pol eta inh-1 – inhibitors of human DNA polymerase eta; recombinant Pol eta, fluorescent DNA replication assay; Potency, µM (titrated, usually from 114 µM), without a hit: at the top dose activity change, negative = inhibition, usual class: inhibitors; 1.2% of 390,000 active; also: potency is read from the fitted curve at half-maximal effect; % is scaled to controls: 0 for no effect and ±100 for the full control effect
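Pol eta (10 nM) was preincubated with compounds for 15 min at room temperature, after which fluorescent replication substrate (50 nM final) was added to start the reaction. Fluorescence was read kinetically at 0 and 10 min.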
Pol iota inh – DNA polymerase iota (human) inhibition | Q9UNA4 | Pol iota fluorescent replication assay, 10 min | Potency, µM (doses to about 115 µM), inactives show top-dose activity, negative = inhibition, usual class: inhibitors | 1% of 390,000 active | AID 588590; also: potency is read from the fitted curve at half-maximal effect
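Pol iota at 10 nM preincubated 15 min with compounds at room temperature; reaction started with fluorescent substrate, 50 nM final. Fluorescence read kinetically at 0 and 10 min; buffer-only wells as negative control.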
12-LOX inh – ALOX12 (human) lipoxygenase inhibition; purified 12hLO, xylenol orange hydroperoxide absorbance; Potency, µM (highest dose often 108 µM), for the others: at the highest dose activity change, negative = inhibition, actives largely listed as inhibitors; 1.1% of 580,000 active; also: potency is read from the fitted curve at half-maximal effect; % is scaled to controls: 0 for no effect and ±100 for the full control effect
Target sequence (P18054 whole entry, looked up): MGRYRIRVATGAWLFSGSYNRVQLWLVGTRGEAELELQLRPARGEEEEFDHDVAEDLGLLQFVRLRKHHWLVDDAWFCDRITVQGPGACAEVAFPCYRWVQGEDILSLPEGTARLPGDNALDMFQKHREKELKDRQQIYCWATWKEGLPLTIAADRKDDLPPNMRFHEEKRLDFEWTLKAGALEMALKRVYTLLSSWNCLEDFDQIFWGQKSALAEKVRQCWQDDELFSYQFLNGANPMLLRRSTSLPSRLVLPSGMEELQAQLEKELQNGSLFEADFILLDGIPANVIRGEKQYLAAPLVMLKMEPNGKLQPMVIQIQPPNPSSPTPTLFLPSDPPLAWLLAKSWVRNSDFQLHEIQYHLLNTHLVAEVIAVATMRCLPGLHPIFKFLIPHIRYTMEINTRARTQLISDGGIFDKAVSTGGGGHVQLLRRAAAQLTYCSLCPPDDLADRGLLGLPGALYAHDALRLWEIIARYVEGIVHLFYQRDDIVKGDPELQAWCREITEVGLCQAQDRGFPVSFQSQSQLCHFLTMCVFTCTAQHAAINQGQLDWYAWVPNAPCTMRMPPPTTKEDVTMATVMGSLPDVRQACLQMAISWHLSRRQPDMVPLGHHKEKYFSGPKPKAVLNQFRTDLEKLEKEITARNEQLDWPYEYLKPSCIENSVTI
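Hydroperoxide product was detected by ferrous iron/xylenol orange as the 573 to 405 nm absorbance ratio. Arachidonic acid at 40 uM (final) was turned over for 30 min at room temperature by 150 nM human 12hLO, pH 7.0 Hepes buffer, after 15 min compound preincubation.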
GALK inh confirm – galactokinase (human) inhibition, confirmation | Potency, µM (titrated, usually from 115 µM), inactives show at the highest dose activity, negative = inhibition, usual class: inhibitors | purified GALK, Kinase-Glo ATP depletion luminescence | 70% of 150 active | shares compounds with Pol eta inh-1
GALK redox cs – redox cycling activity in phenol red-HRP assay | shares compounds with Pol eta inh-1 | Phenol red-HRP H2O2 redox cycling, absorbance 600 nm | Potency, µM (series often up to 115 µM), for inactives: at the highest dose activity change, negative = H2O2 signal, usual class: inhibitors | 40% of 150 active | AID 2035
HEK293 viability – counter-screen for GALK inhibitors: HEK293 cell cytotoxicity. shares compounds with Pol eta inh-1. HEK-293 viability, ATP luminescence (CellTiter-Glo), 24/48 h. Potency, µM (doses to about 46.1 µM), for inactives: at the highest dose activity change, negative = cytotoxicity, usual class: inhibitors. 10% of 170 active; also: potency is read from the fitted curve at half-maximal effect; % is scaled to controls: 0 for no effect and ±100 for the full control effect
Pol kappa inh-2 – Pol kappa (human) inhibition, cherry-pick confirmation; shares compounds with Pol eta inh-1; purified Pol-kappa, fluorescent strand-displacement substrate; Potency, µM, hits mostly inhibitors; 76% of 920 active; AID 720501; also: potency is read from the fitted curve at half-maximal effect
Pol eta inh-2 – confirmation of human DNA polymerase eta inhibitors; shares compounds with Pol eta inh-1; Pol eta primer extension, TAMRA/BHQ fluorescence, 10 min; Potency, µM, hits mostly inhibitors; 64% of 2,600 active; AID 720502; also: potency is read from the fitted curve at half-maximal effect
The depositor's hits bear a star; ? = inconclusive; / = no result given; [ ] = dose if it differs, or a comment. Compounds with a hit are over-represented: about 2.9% of the library has one in this group of screens. Unless noted, calls follow the shape of the dose curve; as a rule, active = well fitted curve in the direction sought with a large enough effect; inconclusive = small, poorly fitted or top-dose-only effect, or another doubt; inactive = no such curve, though single readings can be large; an effect the other way counts as inactive or inconclusive.

SMILES | PI5P4K alpha inh | Pol kappa inh-1 | POLB inh | Pol eta inh-1 | Pol iota inh | 12-LOX inh | Pol eta inh-2 | others
Cc1cc(C)c(C(=O)C(C)Oc2ccc(C#N)cc2)cc1C (centres undefined) | / | / | / | / | / | -1.4% | /
O=C1NC(=O)/C(=C\c2ccc(Oc3cnccn3)cc2)S1 | -3.0 | -2.5% | -0.1% | -7.1% | 51.0% | -15.0% | /
COc1ccc(-c2cn3c(n2)CO[C@@H](CNS(C)(=O)=O)C3)cc1 | / | / | / | / | / | 29.1%[176 µM] | /
Cc1ccc(NC(=O)C(c2ccccc2)n2cnc3c2c(=O)n(C)c(=O)n3C)cc1 (centres undefined) | / | / | / | / | / | -16.4% | /
COc1cc(NC(=O)c2ccc3c(SCC(=O)O)c4c(nc3c2)CCC4)cc(OC)c1OC | 1.6 | ? | -4.5% | 17.8µM* | ? | -7.2% | 53.6*
CC(=O)COC(=O)C1CCN(S(=O)(=O)c2cc([N+](=O)[O-])ccc2Cl)CC1 | -52.8* | ? | 28.2µM* | 31.6µM* | ? | 0.0% | ?
O=C(O)c1ccc(Cn2cc(/C=C\[N+](=O)[O-])c3ccccc32)o1 | -7.9 | ? | ? | 22.4µM* | 8.91µM* | ? | 75.7*
N#CC1=C(S)N(c2ccccc2)C(c2ccco2)NC1=O (centres undefined) | 1.9 | -4.7% | 1.1% | -16.7% | 90.0% | ? | /
COc1ccc2nc(Cl)c(C3CC(c4ccco4)=NN3C(=O)CCCC(=O)O)cc2c1 (centres undefined) | 1.8 | 28.2µM* | ? | 35.5µM* | 22.4µM* | -28.8% | 75.7*
CCOC(=O)Cc1nnc(NC(=O)CSc2nnc3c(n2)[nH]c2ccccc23)s1 | -18.7 | 79.4µM* | 17.8µM* | 20µM* | 25.1µM* | 0.3% | 42.6*
c1ccc(CCNc2nc(-c3ccncc3)cs2)cc1 | 0.2 | -6.3% | 5.4% | 9.1% | 108.6% | 0.0% | /
O=C1SC(SCc2ccccc2Cl)=N/C1=C\c1ccc(C(=O)O)cc1 | -27.1 | -39.8% | ? | 50.1µM* | ? | -21.4% | ?
COc1ccc(/C=C/C(=O)O)cc1S(=O)(=O)N1CCc2ccccc2C1 | ? | -11.1% | ? | ? | ? | 4.3% | ?
CCS(=O)(=O)C1=NN2C(=N)/C(=C\c3ccc(OC(=O)c4ccco4)c(Br)c3)C(=O)N=C2S1 | / | / | 89.1µM* | / | / | / | / | GALK inh confirm=29.8µM*;GALK redox cs=0.0%;HEK293 viability=-10.0%
Cc1cccc(C)c1NC(=O)CN(C)C(=O)c1ccc2nc[nH]c2c1 | -12.6 | ? | / | ? | 22.4µM* | -12.5% | 67.5*
COc1ccccc1OC(=O)c1cc2ccccc2oc1=O | -0.2 | -15.6% | 11.0% | -10.8% | 21.0% | ? | /
O=C(CSc1nnc(Nc2ccccc2F)s1)NC(=O)CN1CCCC1=O | ? | ? | / | 22.4µM* | ? | 20.4% | ? | Pol kappa inh-2=67*
COc1cc(/C=C/C(=O)OCC(=O)NNC(=O)c2cc(Cl)ccc2OC)ccc1O | -1.1 | 0.0% | / | -14.2% | 20.9% | 5.6% | /
COc1ccc([C@@H]2[C@@H](C(=O)N3CCCC3)CC(=O)N2C(=O)/C=C/c2ccccc2)cc1 | / | / | / | / | / | -18.0% | /
Cc1cc(O)c(CN(C)C)c2c1C(=O)/C(=C/c1ccco1)O2 | -22.7 | -94.0% | -7.2% | 11.2µM* | ? | ? | 53.6* | Pol kappa inh-2=33.6*
N=C1/C(=C\c2ccc(OC(=O)c3ccc(F)cc3)cc2)C(=O)N=C2SC(N3CCCC3)=NN12 | -23.0 | -26.5% | -0.6% | 56.2µM* | -11.8% | 20.5% | / | Pol kappa inh-2=67*
CN(C)CCNC(=O)c1ccc2c(c1)C1(CCN(CC3CC3)C1)CN2Cc1ccccc1 (centres undefined) | / | / | / | / | / | 103.7%[176 µM] | /
CCN1C(=O)COc2ccc(NC(=O)c3oc4cc(C)cc(C)c4c3C)cc21 | / | / | / | / | / | 14.4% | /
Cc1cccc(N2CCN(S(=O)(=O)c3ccc4c(c3)C(C)(C)C(=O)N4C)CC2)c1C | ? | ? | 12.6µM* | 22.4µM* | ? | 19.1% | ?
S=c1[nH]nc(-c2cc(-c3ccccc3)n[nH]2)n1/N=C/C(Br)=C/c1ccccc1 | ? | -32.0% | 12.6µM* | 50.1µM* | 22.4µM* | ? | / | Pol kappa inh-2=67*
SMILES | PI5P4K alpha inh | Pol kappa inh-1 | POLB inh | Pol eta inh-1 | Pol iota inh | 12-LOX inh | Pol eta inh-2 | others
CC1=NN(c2ccc(C(=O)O)cc2)C(=O)/C1=C\c1ccc(OC(=O)c2cccs2)cc1 | 15.0 | -17.6% | ? | 22.4µM* | ? | ? | ?
O=[N+]([O-])c1ccc(O)c(/C=N/Nc2ccccn2)c1 | -1.5 | -18.9% | -12.1% | -6.6% | 5.6% | 7.2% | /
O=C(CSc1nc2ccccc2o1)OCC(=O)c1ccccc1 | / | / | / | / | / | 9.4% | /
CC(=O)c1cccc(NC(=O)CN2C(=O)C(=O)N(Cc3ccco3)C2=O)c1 | -25.5 | ? | / | 14.1µM* | 50.1µM* | -14.6% | ?
C/C=C\C=C/C(=O)Nc1cccc(C2=NOC3(C2)C[C@@H](C(N)=O)N(C(=O)C2(C)CC2)C3)c1 (some centres undefined) | ? | -13.3% | 29.1% | ? | 44.7µM* | 0.9% | 67.5*
COc1ccc(CN(C)C(=O)NCc2nc(C)cs2)cc1 | / | / | / | / | / | 31.5% | /
O=C(O)c1cccc(N2CCCC2)c1 | -10.4 | -14.3% | 2.2% | ? | ? | ? | 75.7*
CC12C(=O)N(c3cccc4cccnc34)C(=O)C1C1C=CC2C1 (centres undefined) | 8.4 | 5.0% | 9.4% | -17.2% | 27.8% | -0.9% | /
Cc1onc(-c2ccccc2Cl)c1C(=O)NCc1ccco1 | / | ? | 28.2µM* | 44.7µM* | ? | ? | ?
COc1ccc(C(C)=O)cc1COC(=O)C1(c2ccc(Cl)cc2)CCCC1 | / | / | / | / | / | -20.7% | /
O=C(Nc1scc(-c2ccccc2)c1C(=O)O)c1ccc(F)cc1 | ? | -7.2% | 24.1% | -10.1% | -1.2% | 0.4% | /
CC1(C)Cc2c(c(N3CCCC3)[nH]c(=S)c2C#N)CO1 | / | / | 3.1% | / | / | / | /
